# Test results reported in ChEMBL document CHEMBL3988442, “University of Dundee, Small-Polar-MMV Screening Library” (2021).
# Out of some 69,000 compounds screened, about 1,000 (1.4%) showed an effect of 50% or more. The list comes from a sample in which strong results are over-represented; it also holds similar structures and randomly drawn compounds.
# Tested on: Leishmania donovani
# Assay: Leishmania intramacrophage assay
# Format: functional, organism-based
# Set-up: scale not given: in the data most compounds retested in dose-response had high values
compound,measurement,setting,value
CC(C)NC(=O)c1ccc2c(c1)C1(CCN(C)CC1)C(=O)N2.O=C(O)C(F)(F)F,Percent Effect,"30.3 µM, […]",1.546%
Cc1noc([C@@H]2C[C@H]3OCC[C@H]3N(C(C)C)C2)n1.O=C(O)C(F)(F)F,Percent Effect,"30.3 µM, […]",-1.476%
CCCn1cc(C(=O)NCCS(N)(=O)=O)c2ccccc21,Percent Effect,"30.3 µM, […]",23.59%
O=C(O)C(F)(F)F.O=C(O)C(F)(F)F.O=C(c1ccco1)N1CCN2C[C@H](OCc3cccnc3)C[C@H]2C1,Percent Effect,"30.3 µM, […]",15.93%
Cc1nc(CO[C@@H]2CN(Cc3cccnc3)[C@@H]3COC[C@@H]32)cs1.O=C(O)C(F)(F)F.O=C(O)C(F)(F)F,Percent Effect,"30.3 µM, […]",21.07%
Cc1cccc(CN2C(=O)C[C@H]3[C@@H]2CCN3Cc2nccs2)n1.O=C(O)C(F)(F)F.O=C(O)C(F)(F)F,Percent Effect,"30.3 µM, […]",2.484%
CC(C)NC(=O)[C@H]1C[C@H]2NCCO[C@@H]2C1,Percent Effect,"30.3 µM, […]",20.26%
CC(C)(C)NC(=O)CNc1ccc(C#N)c(C(F)(F)F)c1,Percent Effect,"30.3 µM, […]",3.3%
O=C(O)C(F)(F)F.O=C(O)C(F)(F)F.c1cncc(CN2CC[C@H]3O[C@@H](COCC4CC4)CC[C@H]32)c1,Percent Effect,"30 µM, 30.03 µM",39.71%
O=C(Nc1cccnc1)[C@H]1C[C@H]2OCC[C@H]2N(CC2CC2)C1.O=C(O)C(F)(F)F.O=C(O)C(F)(F)F,Percent Effect,"30.3 µM, […]",5.172%
CC(C)(O)CNc1ccc(C#N)c(C(F)(F)F)c1,Percent Effect,"30.3 µM, […]",100.1%
CC(C)N(C)Cc1cncc2c1CCN(Cc1ccoc1)C2.Cl.Cl.Cl,Percent Effect,"30.3 µM, […]",28.71%
O=C(O)C(F)(F)F.O=C(O)C(F)(F)F.O=C(O)C(F)(F)F.O=C1C[C@@H]2[C@H](CCN2Cc2ccccn2)N1Cc1ccncc1,Percent Effect,"30.3 µM, […]",27.44%
CCN1C[C@H]2[C@@H](C1)N(S(=O)(=O)c1cccnc1)CC[C@H]2OC.O=C(O)C(F)(F)F.O=C(O)C(F)(F)F,Percent Effect,"30 µM, 30.03 µM",-25.11%
Cc1ccc(C(=O)N2C[C@H](N3CCOCC3)[C@@H]3OCCC[C@@H]32)cn1.O=C(O)C(F)(F)F.O=C(O)C(F)(F)F,Percent Effect,"30.3 µM, […]",2.104%
Cc1ncc2c(c1-c1noc(-c3cscn3)n1)CCNC2,Percent Effect,"30.3 µM, […]",-9.596%
O=C(O)C(F)(F)F.O=C(O)C(F)(F)F.c1cnc(N2CCCC3(CCN(CC4CC4)C3)C2)nc1 (stereo not given),Percent Effect,"30.3 µM, […]",29.01%
O=C(c1ccc2c(c1)OCO2)N1CCC(C(=O)O)(c2ccccc2)CC1,Percent Effect,"30.3 µM, […]",0.8951%
CCOc1ccc(-c2cc(CCN)ccc2OC)cc1,Percent Effect,"30.3 µM, […]",-5.145%
Cc1cccc(CN2CCN3C[C@H](Oc4cncnc4)C[C@H]3C2)n1.O=C(O)C(F)(F)F.O=C(O)C(F)(F)F,Percent Effect,"30.3 µM, […]",42.71%
CN(C)c1nccc(N2CCO[C@H]3CN(Cc4ccco4)C[C@H]32)n1,Percent Effect,"30.3 µM, […]",57.89%
Cc1cc(CN2CC[C@@H]3O[C@@H](c4nnc(C)o4)C[C@H]3C2)no1,Percent Effect,"30.3 µM, […]",55.35%
Cl.Cl.NCC1[C@H]2CN(CCc3ccccc3)C[C@@H]12 (stereo not given in full),Percent Effect,"30 µM, 30.03 µM",31.54%
Cl.O=C(N[C@H]1CN[C@H]2CCCO[C@H]21)c1cscn1,Percent Effect,"30 µM, 30.03 µM",25.22%
COCCN1C[C@@H]2OCCN(c3ccnc(N(C)C)n3)[C@@H]2C1,Percent Effect,"30.3 µM, […]",23.22%
CC(N)Cc1ccccc1Sc1ccc(O)cc1.CC(N)Cc1ccccc1Sc1ccc(O)cc1.O=C(O)C(=O)O (stereo not given),Percent Effect,"30.3 µM, […]",78.04%
O=C(C[C@@H]1COC[C@H]2CN(CC3CC3)C[C@@H]12)NCc1cccnc1.O=C(O)C(F)(F)F.O=C(O)C(F)(F)F,Percent Effect,"30.3 µM, […]",54.71%
C[C@@H]1C(=O)NC[C@H]2CN(Cc3ccsc3)C[C@H]21.O=C(O)C(F)(F)F,Percent Effect,"30 µM, 30.03 µM",28.53%
Cn1ccnc1CN1C[C@@H]2OCCN(c3ncccn3)[C@@H]2C1,Percent Effect,"30.3 µM, […]",50.19%
O=C(O)C(F)(F)F.c1cnc(N2CCC3(CCCN(CC4CC4)C3)CC2)nc1,Percent Effect,"30.3 µM, […]",32.8%
O=C(C[C@@H]1COC[C@H]2CN(Cc3cccnc3)C[C@@H]12)NCC1CC1.O=C(O)C(F)(F)F.O=C(O)C(F)(F)F,Percent Effect,"30.3 µM, […]",18.63%
COCC1CC2(CCN(Cc3cccnc3)CC2)CN1C(C)C (stereo not given),Percent Effect,"30.3 µM, […]",20.26%
COCC1CC2(CCN(c3cc(OC)ncn3)CC2)CN1C(C)C.O=C(O)C(F)(F)F (stereo not given),Percent Effect,"30.3 µM, […]",17.84%
COCCN1C[C@@H]2COC[C@@H](CC(=O)NCc3cccnc3)[C@@H]2C1.O=C(O)C(F)(F)F.O=C(O)C(F)(F)F,Percent Effect,"30.3 µM, […]",44.79%
Cl.NC(CC1CCCCC1)c1ccccc1 (stereo not given),Percent Effect,"30.3 µM, […]",68.07%
O=C(C[C@@H]1COC[C@H]2CN(Cc3cccnc3)C[C@@H]12)N1CCCC1.O=C(O)C(F)(F)F.O=C(O)C(F)(F)F,Percent Effect,"30.3 µM, […]",-30.89%
CN1C(=O)C2(CCN(CC3CC3)CC2)c2ccccc21.O=C(O)C(F)(F)F,Percent Effect,"30 µM, 30.03 µM",16.21%
CN(C)[C@@H]1CCN(C(=O)Cc2ccc(F)cc2)[C@H]1Cc1ccncc1.O=C(O)C(F)(F)F.O=C(O)C(F)(F)F,Percent Effect,"30.3 µM, […]",29.68%
Cc1cccc(CN2CC[C@@H]3[C@@H]2CCN3C(=O)c2ccoc2C)n1.O=C(O)C(F)(F)F.O=C(O)C(F)(F)F,Percent Effect,"30.3 µM, […]",32.03%
Cc1[nH]c(C2(N)CCCCC2)nc(=O)c1C.Cl,Percent Effect,"30.3 µM, […]",27.19%
Cc1cnc(C(=O)N2C[C@H]3CN(Cc4cccnc4)C[C@H]3C2)cn1.O=C(O)C(F)(F)F.O=C(O)C(F)(F)F,Percent Effect,"30.3 µM, […]",19.7%
Cc1noc(C)c1CN1C[C@@H]2C[C@H](C(=O)NCC3CC3)N(C)[C@@H]2C1.O=C(O)C(F)(F)F.O=C(O)C(F)(F)F,Percent Effect,"30.3 µM, […]",-4.016%
CCN1CC2(CC1=O)CN(Cc1ccccn1)CCN(C(C)=O)C2.O=C(O)C(F)(F)F.O=C(O)C(F)(F)F (stereo not given),Percent Effect,"30.3 µM, […]",0.8966%
O=C(O)C(F)(F)F.O=C(O)C(F)(F)F.c1ccc(CN2CC[C@H]3CO[C@H](CNc4ncccn4)[C@H]3C2)cc1,Percent Effect,"30.3 µM, […]",8.127%
O=C(O)C(F)(F)F.O=C(O)C(F)(F)F.c1cncc(COC[C@H]2CC[C@H]3[C@H](CCN3Cc3cccs3)O2)c1,Percent Effect,"30 µM, 30.03 µM",31.53%
CN(C)C(=O)CN1CC[C@@H]2O[C@@H](COCc3cccnc3)CC[C@@H]21.O=C(O)C(F)(F)F.O=C(O)C(F)(F)F,Percent Effect,"30.3 µM, […]",38.61%
O=C(O)C(F)(F)F.O=C(O)C(F)(F)F.c1cncc(COC[C@H]2CC[C@H]3[C@H](CCN3Cc3nccs3)O2)c1,Percent Effect,"30.3 µM, […]",98.87%
COc1cc(CNC(C)Cn2cccn2)cc(Cl)c1OC.Cl (stereo not given),Percent Effect,30 µM,29.92%
Cc1cc(CN2C[C@@H]3COC[C@]3(CNC(=O)c3ccsc3)C2)no1.O=C(O)C(F)(F)F,Percent Effect,"30.3 µM, […]",18.56%
Cn1cc(CN2CCC3(CCCN3Cc3cccnc3)CC2)cn1.O=C(O)C(F)(F)F.O=C(O)C(F)(F)F.O=C(O)C(F)(F)F,Percent Effect,"30.3 µM, […]",63.2%
Cn1cc(N2CCC3(CCN(Cc4cccnc4)C3)C2=O)cn1.O=C(O)C(F)(F)F.O=C(O)C(F)(F)F (stereo not given),Percent Effect,"30 µM, 30.03 µM",-14.07%
O=C(O)C(F)(F)F.O=C(c1ccc[nH]1)N1CCC2(CCCN2Cc2cccnc2)CC1,Percent Effect,"30.3 µM, […]",12.17%
COCCN1C[C@@H]2[C@@H](OC)CCN(C(=O)Cc3ccccc3)[C@@H]2C1.O=C(O)C(F)(F)F,Percent Effect,"30.3 µM, […]",35.25%
COc1cc(C2SCC(=O)Nc3[nH]ncc32)cc(OC)c1OC (stereo not given),Percent Effect,"30.3 µM, […]",56.1%
COc1cc(C2SCC(=O)Nc3[nH]ncc32)c(OC)c2c1OCO2 (stereo not given),Percent Effect,"30.3 µM, […]",8.87%
COc1cc(C2SCC(=O)Nc3[nH]ncc32)cc2c1OCO2 (stereo not given),Percent Effect,"30.3 µM, […]",1.862%
CCCc1nc2c(c(C)c(C)n2CCN(C)C)c(N)c1CC,Percent Effect,"30.3 µM, […]",99.96%
Cc1nnc([C@H]2C[C@@H]3CCN(Cc4cc(C)on4)C[C@H]3O2)[nH]1,Percent Effect,"30.3 µM, […]",19.71%
CCCN1CCC(c2nc3ccc(C)cn3n2)CC1.O=C(O)C(F)(F)F,Percent Effect,"30.3 µM, […]",17.32%
Fc1ccc(CN2C[C@@H](OCc3ccccn3)[C@H]3COC[C@H]32)cc1.O=C(O)C(F)(F)F.O=C(O)C(F)(F)F,Percent Effect,"30.3 µM, […]",38.45%
O=C(NC1CCC1)[C@H]1C[C@H]2NCCO[C@@H]2C1,Percent Effect,"30.3 µM, […]",13.25%
Cc1nc(C2(NCc3cccc(F)c3F)CCCCC2)no1,Percent Effect,"30.3 µM, […]",15.79%
c1ccc(CN2C[C@@H]3OCCN(CC4CCCO4)[C@@H]3C2)nc1 (stereo not given in full),Percent Effect,"30 µM, 30.03 µM",15.57%
Cl.NC(Cc1nc(-c2ccccc2)no1)c1ccccc1 (stereo not given),Percent Effect,"30.3 µM, […]",-5.876%
CC(C)CCN1C[C@@H]2OCCN(c3ncc(F)cn3)[C@@H]2C1.O=C(O)C(F)(F)F,Percent Effect,"30.3 µM, […]",-5.572%
COCCn1cc(C(=O)NCCS(N)(=O)=O)c2ccccc21,Percent Effect,"30.3 µM, […]",59.49%
CCc1c(C)[nH]c(C2(N)CCCC2)nc1=O.Cl,Percent Effect,"30.3 µM, […]",9.424%
O=C(O)C(F)(F)F.O=C(O)C(F)(F)F.c1cncc(OC[C@]23COC[C@H]2CN(C2CCC2)C3)c1,Percent Effect,"30.3 µM, […]",24.17%
Cc1ccc(N2CCO[C@H]3CN(Cc4ccncc4)C[C@H]32)nn1.O=C(O)C(F)(F)F.O=C(O)C(F)(F)F.O=C(O)C(F)(F)F,Percent Effect,"30 µM, 30.03 µM",16.14%
CC(=O)Nc1cccc(-c2ccccc2CCN)c1,Percent Effect,"30.3 µM, […]",-35.33%
O=C(Cc1cnccn1)N1C[C@H]2CC[C@@H]1CN(Cc1cscn1)C2,Percent Effect,"30.3 µM, […]",50.19%
Cc1cc(CNC2(c3ccccc3)CCCCC2)on1,Percent Effect,"30.3 µM, […]",51.47%
CNC(=O)[C@@H]1[C@H]2CNCCN2C[C@H]1c1ccccc1,Percent Effect,"30.3 µM, […]",3%
CC(C)(CNc1ccc(C#N)c(C(F)(F)F)c1)C(N)=O,Percent Effect,"30.3 µM, […]",20.21%
CCS(=O)(=O)N1CCc2c(COCCN(C)C)cncc2C1.O=C(O)C(F)(F)F.O=C(O)C(F)(F)F,Percent Effect,"30.3 µM, […]",30.88%
